We go through 11 molecules from PubChem BioAssay.

The nature of experiment [1]: E. coli DRC41 culture turbidity changes, primary screen, E. coli filamentation inducer project, strain DRC41, OD650, 48 h (AID 1152).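 Note: E. coli MC1000 strain DRC41 lacking acrAB efflux pump and sulA.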 The settings on record: E. coli DRC41 (acrAB sulA), higher = more signal, called active from +8 up or from −8 down.
Experiment [2] is described as follows: small-molecule binders of probe aLefty1, primary screen, biochemical, small-molecule microarray, 635/667 nm fluorescence (AID 1153).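 Note: score merges spot fluorescence with signal-to-noise ratio from the scanned slide images.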 The note with it: higher = more signal.
Experiment [3] in a line: PSAC antagonists in infected red cells, primary screen, cell-based, P. falciparum Indochina, OD700, 1 h (AID 1154). The note with it: P. falciparum Indochina infected RBC osmotic lysis, higher = more signal, called active from +8 up or from −8 down.
Experiment [4] can be described thus: PSAC antagonists in infected red cells, primary screen, cell-based, P. falciparum Indochina, OD700, 2 h (AID 1155).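 Note: lysis reports solute entry through the parasite surface anion channel PSAC; channel blockers reduce lysis of infected cells.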 The note with it: P. falciparum Indochina infected erythrocytes, osmotic lysis OD700; higher = more signal, called active from +8 up or from −8 down.
Experiment [5] is described as follows: osmotic lysis modulators in infected erythrocytes, primary screen, PSAC antagonist project, cell-based, P. falciparum Indochina, OD700, 3 h (AID 1156). The settings on record: higher = more signal, called active from +8 up or from −8 down.
Experiment [6] is described as follows: PSAC antagonists in infected red cells, primary screen, cell-based, P. falciparum Indochina, OD700, 18 h (AID 1157). The note with it: P. falciparum Indochina infected erythrocytes, osmotic lysis OD700, 18 h; higher = more signal, called active from +8 up or from −8 down.
Experiment [7] in a line: modulators of S6 phosphorylation in cells, primary screen, cell-based, A549, cytoblot, luminescence, serum-stimulated (AID 1158).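 Note: serum-stimulated A549 lung adenocarcinoma cells; signal is phosphorylated S6 detected by cytoblot immunostaining with HRP secondary.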 The settings on record: A549 phospho-S6 cytoblot, 5 h, higher = more signal.
The target of experiment [8] is NADPH oxidase 2 (Homo sapiens) (UniProt P04839). As to the kind of experiment: NOX2-dependent H2O2 signal modulators, primary screen, NOX inhibitor project, cell-based, HEK293-NOX2, PMA-stimulated, Amplex Red fluorescence (AID 1159). Note: test concentration not given here. The note with it: 45 min, higher = more signal, called active from +8 up or from −8 down.
NADPH oxidase 2 (Homo sapiens), sequence (P04839 whole entry, looked up): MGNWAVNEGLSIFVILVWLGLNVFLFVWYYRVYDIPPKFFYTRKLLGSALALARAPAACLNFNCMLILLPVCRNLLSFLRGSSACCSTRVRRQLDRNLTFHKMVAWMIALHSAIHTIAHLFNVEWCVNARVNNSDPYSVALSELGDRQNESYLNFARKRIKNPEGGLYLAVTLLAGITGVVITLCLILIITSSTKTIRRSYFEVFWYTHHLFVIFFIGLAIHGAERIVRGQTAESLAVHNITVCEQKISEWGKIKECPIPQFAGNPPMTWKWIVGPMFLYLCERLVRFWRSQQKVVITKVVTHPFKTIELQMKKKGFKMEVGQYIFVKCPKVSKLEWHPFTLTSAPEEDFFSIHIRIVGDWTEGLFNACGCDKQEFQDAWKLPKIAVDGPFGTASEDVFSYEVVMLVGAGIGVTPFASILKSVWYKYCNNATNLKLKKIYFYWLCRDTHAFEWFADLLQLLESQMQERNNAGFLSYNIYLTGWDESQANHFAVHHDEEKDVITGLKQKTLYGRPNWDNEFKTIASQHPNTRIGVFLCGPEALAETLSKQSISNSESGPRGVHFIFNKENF
The target of experiment [9] is NADPH oxidase 4 (Homo sapiens) (UniProt Q9NPH5). As to the kind of experiment: NOX4-dependent H2O2 signal modulators, primary screen, NOX inhibitor project, cell-based, HEK293-NOX4, tetracycline-induced, Amplex Red fluorescence (AID 1160). The note with it: 45 min, higher = more signal, called active from +8 up or from −8 down.
NADPH oxidase 4 (Homo sapiens), sequence (Q9NPH5 whole entry, looked up): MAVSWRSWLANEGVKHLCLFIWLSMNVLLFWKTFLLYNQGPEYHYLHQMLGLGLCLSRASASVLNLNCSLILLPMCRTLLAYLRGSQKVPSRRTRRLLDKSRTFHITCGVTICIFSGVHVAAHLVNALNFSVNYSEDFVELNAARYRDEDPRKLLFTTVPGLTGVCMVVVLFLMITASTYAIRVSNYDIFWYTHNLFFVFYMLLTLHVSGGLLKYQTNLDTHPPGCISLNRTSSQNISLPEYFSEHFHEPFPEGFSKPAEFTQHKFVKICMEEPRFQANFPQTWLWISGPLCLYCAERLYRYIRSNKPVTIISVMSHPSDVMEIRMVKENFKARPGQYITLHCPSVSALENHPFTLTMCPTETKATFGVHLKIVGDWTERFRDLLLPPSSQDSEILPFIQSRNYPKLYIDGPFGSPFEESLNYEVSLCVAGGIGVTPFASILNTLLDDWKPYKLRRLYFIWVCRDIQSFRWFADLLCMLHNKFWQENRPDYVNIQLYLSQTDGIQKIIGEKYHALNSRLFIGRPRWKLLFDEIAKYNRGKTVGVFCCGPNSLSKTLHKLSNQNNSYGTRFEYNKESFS
Experiment [10] concerns the target NADPH oxidase 5 (Homo sapiens) (UniProt Q96PH1). As to the kind of experiment: NOX5-dependent H2O2 signal modulators, primary screen, NOX inhibitor project, cell-based, HEK293-NOX5, Amplex Red fluorescence (AID 1161). The note with it: HEK293-NOX5, ionomycin, 45 min, higher = more signal.

Calls of active or inactive are those of the source.

NADPH oxidase 5 (Homo sapiens), sequence (Q96PH1 whole entry, looked up): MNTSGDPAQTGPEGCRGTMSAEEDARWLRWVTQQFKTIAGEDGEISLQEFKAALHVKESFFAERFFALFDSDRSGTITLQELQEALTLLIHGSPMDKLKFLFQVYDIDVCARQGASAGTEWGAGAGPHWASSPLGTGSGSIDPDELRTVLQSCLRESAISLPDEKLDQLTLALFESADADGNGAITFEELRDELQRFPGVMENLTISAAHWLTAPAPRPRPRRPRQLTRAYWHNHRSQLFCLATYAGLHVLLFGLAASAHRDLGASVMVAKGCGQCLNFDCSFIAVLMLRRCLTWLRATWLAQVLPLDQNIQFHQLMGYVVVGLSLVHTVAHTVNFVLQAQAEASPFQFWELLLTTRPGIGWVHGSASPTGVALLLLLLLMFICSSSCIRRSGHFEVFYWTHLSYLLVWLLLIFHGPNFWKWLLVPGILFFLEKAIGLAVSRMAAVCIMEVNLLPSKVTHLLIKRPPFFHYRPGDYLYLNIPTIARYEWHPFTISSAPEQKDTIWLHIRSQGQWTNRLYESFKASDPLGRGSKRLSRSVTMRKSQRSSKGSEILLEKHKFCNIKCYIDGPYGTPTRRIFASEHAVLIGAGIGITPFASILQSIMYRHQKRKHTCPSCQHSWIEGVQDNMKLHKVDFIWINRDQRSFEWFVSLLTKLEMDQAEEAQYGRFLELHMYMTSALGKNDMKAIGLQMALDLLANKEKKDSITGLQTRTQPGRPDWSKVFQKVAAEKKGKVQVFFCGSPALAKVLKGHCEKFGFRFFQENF

Consider `COCCOC(=O)N1C(=O)[C@@]2(c3cc(C#CCC(C(=O)OC)C(=O)OC)ccc31)[C@H](C(=O)N1CCN(c3ncccn3)CC1)[C@H]1C(=O)O[C@H](c3ccccc3)[C@H](c3ccccc3)N1[C@@H]2c1ccc(O)cc1`, for which the z-score was 3.34 (inactive) in experiment [1]; 1.92 (inactive) in experiment [3]; -0.0642 (inactive) in experiment [4]; -0.504 (inactive) in [5]; -1.39 (inactive) in [6]; 1.69 in experiment [7]. Besides, the z-score is 1.28 (inactive) in [8], 0.7 (inactive) in [9] and 1.82 in [10]. Also, in experiment [2], the composite z-score came out at 0.443.
As for `COC(=O)Cn1c(C(=O)N2CCCC2)cc2c1C[C@H]1CN(C(=O)c3ccccc3)[C@@](Cc3ccc(OC)cc3)(C(=O)OC)[C@@H]21`, the z-score was -1.45 (inactive) in experiment [1]; 15.3 (active) in experiment [3]; 2.13 (inactive) in [4]; 1.68 (inactive) in [5]; 1.43 (inactive) in [6]; -0.56 in experiment [7]. Also, the z-score in [8] was 0.857 (inactive); in experiment [9], 0.778 (inactive); in [10] it was 2.44. The composite z-score in [2] is 0.51.
In the case of `O=C1O[C@@H](c2ccccc2)[C@@H](c2ccccc2)N2[C@@H](c3ccc(O)cc3)[C@]3(C(=O)Nc4ccc(C#CC5(O)CCCCCC5)cc43)[C@@H](C(=O)Nc3nc4ccccc4s3)[C@H]12`, the z-score was 1.74 (inactive) in [1]; 0.733 (inactive) in [3]; -0.232 (inactive) in [4]; 0.445 (inactive) in experiment [5]; -0.713 (inactive) in [6]; 1.16 in experiment [7]. Besides, the z-score in experiment [8] was 1.62 (inactive); in [9], -1.27 (inactive); in [10], 1.96. The molecule also yielded a composite z-score in experiment [2] of 0.271.
`COc1cc(CO)cc(I)c1O[C@H]1C=C(C(=O)NCCO)C[C@@H](N(CC2CCCCC2)C(=O)c2cc3ccccc3oc2=O)[C@@H]1O`: the z-score in experiment [1] is 2.01 (inactive); in [3] it was 2.5 (inactive); in [4], 0.718 (inactive); in experiment [5], 1.18 (inactive); in [6], 0.207 (inactive); in [7], -0.0608. Also, the z-score in experiment [8] is -0.289 (inactive); in experiment [9], 1.3 (inactive); in experiment [10], 0.647. The composite z-score in experiment [2] was -0.0969.
As for `[N-]=[N+]=Nc1ccccc1C[C@@]1(C(=O)N2CCOCC2)N=C(c2ccc(OCCCO)cc2)O[C@@H]1c1ccccc1N=[N+]=[N-]`, the z-score in experiment [1] is 1.94 (inactive); in experiment [3], 29.9 (active); in experiment [4], 27.6 (active); in [5], 3.13 (inactive); in [6] it was 4.27 (inactive); in experiment [7], 2.07. Further, the z-score is 0.781 (inactive) in experiment [8], 0.516 (inactive) in experiment [9] and -0.745 in [10]. The molecule further registered a composite z-score in experiment [2] of 0.241.
Consider `COCCOC(=O)N1C(=O)[C@@]2(c3cc(C#CC4=CCCCC4)ccc31)[C@H](C(=O)NC[C@H](O)c1ccccc1)[C@H]1C(=O)O[C@H](c3ccccc3)[C@H](c3ccccc3)N1[C@@H]2c1ccccc1OCCO`, for which the z-score was -0.499 (inactive) in experiment [1]; 3.23 (inactive) in [3]; 1.95 (inactive) in experiment [4]; -0.032 (inactive) in experiment [5]; 1.78 (inactive) in experiment [6]; -0.178 in experiment [7]. The z-score was 1.53 (inactive) in experiment [8], 0.911 (inactive) in [9] and 1.2 in experiment [10]. In experiment [2], the composite z-score turned out to be 0.705.
On to `O=C1C[C@@](C(=O)NCCN2CCOCC2)(c2ccc([N+](=O)[O-])cc2)[C@@H](c2ccc(CO)cc2)N1C1CCCCC1`, for which the z-score is 1.21 (inactive) in experiment [1]; 2.02 (inactive) in [3]; 0.834 (inactive) in experiment [4]; 3.08 (inactive) in experiment [5]; -0.137 (inactive) in [6]; -0.371 in experiment [7]. The z-score in [8] is 0.768 (inactive); in experiment [9] it was 0.947 (inactive); in experiment [10], 0.24. In addition, in experiment [2], the composite z-score is -0.154.
With `C[C@H]1COC(=O)[C@H](Cc2ccccc2)NC(=O)[C@@H](C)COC(=O)[C@H](Cc2ccccc2)NC1=O`, the z-score in [1] was -0.0556 (inactive); in experiment [3] it was 0.162 (inactive); in experiment [4], -0.643 (inactive); in experiment [5], -0.295 (inactive); in experiment [6], -1.93 (inactive); in [7], 1.58. The results for the z-score in [8], in experiment [9] and in experiment [10] were 0.915 (inactive), 0.838 (inactive) and 0.253, respectively. Besides, in experiment [2], the composite z-score was -0.239.
In the case of `C[C@@H]1CC[C@H]2C(=O)N3CCC[C@H]3C(=O)N2[C@H]1c1ccc(Br)cc1`, the z-score in experiment [1] is 1.29 (inactive); in experiment [3] it was 0.338 (inactive); in experiment [4], -0.0391 (inactive); in experiment [5], 0.363 (inactive); in experiment [6], 0.444 (inactive); in experiment [7], 0.349. Besides, the z-score is 0.607 (inactive) in experiment [8], 0.296 (inactive) in experiment [9] and 0.764 in [10]. The composite z-score in [2] was -0.218.
With `CC(=O)NCCCC[C@@H]1NC(=O)[C@H]2C[C@@H](C(=O)NCCCCCCN(C)C)[C@@H](c3cccc(OCCO)c3)N2C1=O`, the z-score in [1] was -0.179 (inactive); in [3] it was 2.81 (inactive); in [4] it was 0.461 (inactive); in [5] it was 1.25 (inactive); in experiment [6] it was 0.376 (inactive); in experiment [7], 0.317. Further, the figures for the z-score in experiment [8], in experiment [9] and in experiment [10] were 0.779 (inactive), 0.301 (inactive) and 1.44, respectively. Further, the composite z-score in experiment [2] was 0.257.
For `C=CCC(OC(C)=O)[C@@H]1[C@@H](N(Cc2ccc(-c3ccccc3)cc2)C(=O)c2ccc(-c3ccccc3)cc2)c2cc(OCCCO)ccc2N1C(=O)Cc1ccc(OC)cc1` (stereo not given in full), the z-score is -0.685 (inactive) in experiment [1]; 0.572 (inactive) in [3]; -0.402 (inactive) in [4]; -0.501 (inactive) in [5]; -0.184 (inactive) in experiment [6]; -0.192 in [7]. Moreover, the z-score in experiment [8] was -1.56 (inactive); in [9], 1.2 (inactive); in [10] it was 1.41. For the same molecule, the composite z-score in experiment [2] worked out at 0.149.
